Results from the supplement of paper PMC13380429.
Values without a mark were called inactive.

System: Vero E6 infected with SARS-CoV-2
Experiment: inhibition of SARS-CoV-2 cytopathic effect; higher = more antiviral protection, active = above 15
Conditions: 48 h

Compound: CCOc1cc(OCC)c(C(=O)CCC(=O)O)cc1OCC [trepibutone]
- inhibition of SARS-CoV-2 cytopathic effect (1 nM): -2.61%
- inhibition of SARS-CoV-2 cytopathic effect (8.33 nM): 0.72%
- inhibition of SARS-CoV-2 cytopathic effect (100 nM): -0.04%
- inhibition of SARS-CoV-2 cytopathic effect (833.33 nM): -0.1%
- inhibition of SARS-CoV-2 cytopathic effect (10000 nM): 0.69%

Compound: O=c1ccc2ccccc2o1 [coumarin]
- inhibition of SARS-CoV-2 cytopathic effect (1 nM): -0.97%
- inhibition of SARS-CoV-2 cytopathic effect (8.33 nM): -0.94%
- inhibition of SARS-CoV-2 cytopathic effect (100 nM): -1.66%
- inhibition of SARS-CoV-2 cytopathic effect (833.33 nM): 1.9%
- inhibition of SARS-CoV-2 cytopathic effect (10000 nM): -0.9%

Compound: O=C(Nc1ccc(F)cc1)N1CCc2ccccc2[C@@H]1c1ccc(C(F)(F)F)cc1
- inhibition of SARS-CoV-2 cytopathic effect (1 nM): 0.09%
- inhibition of SARS-CoV-2 cytopathic effect (8.33 nM): -1.41%
- inhibition of SARS-CoV-2 cytopathic effect (100 nM): -0.59%
- inhibition of SARS-CoV-2 cytopathic effect (833.33 nM): -1.97%
- inhibition of SARS-CoV-2 cytopathic effect (10000 nM): -1.53%

Compound: Oc1cc2c(cc1O)[C@H](Cc1cccc3ccccc13)NCC2
- inhibition of SARS-CoV-2 cytopathic effect (1 nM): 1.2%
- inhibition of SARS-CoV-2 cytopathic effect (8.33 nM): -0.02%
- inhibition of SARS-CoV-2 cytopathic effect (100 nM): -0.84%
- inhibition of SARS-CoV-2 cytopathic effect (833.33 nM): -0.78%
- inhibition of SARS-CoV-2 cytopathic effect (10000 nM): -2.59%

Compound: CCN(CC)CCOC(=O)C(Cc1cccc2ccccc12)CC1CCCO1 (mixture of isomers) [naftidrofuryl]
- inhibition of SARS-CoV-2 cytopathic effect (1 nM): 0.67%
- inhibition of SARS-CoV-2 cytopathic effect (8.33 nM): -0.29%
- inhibition of SARS-CoV-2 cytopathic effect (100 nM): 2.4%
- inhibition of SARS-CoV-2 cytopathic effect (833.33 nM): 1.45%
- inhibition of SARS-CoV-2 cytopathic effect (10000 nM): -1.13%

Compound: O=C(NC[C@H]1CN(c2ccc(N3CCOCC3=O)cc2)C(=O)O1)c1ccc(Cl)s1 [Rivaroxaban (Xarelto)]
- inhibition of SARS-CoV-2 cytopathic effect (1 nM): 1.99%
- inhibition of SARS-CoV-2 cytopathic effect (8.33 nM): 1.35%
- inhibition of SARS-CoV-2 cytopathic effect (100 nM): 3.46%
- inhibition of SARS-CoV-2 cytopathic effect (833.33 nM): 1.51%
- inhibition of SARS-CoV-2 cytopathic effect (10000 nM): 3.09%

Compound: Cc1c(F)cccc1NC(=O)Nc1ccc(Cl)c(S(=O)(=O)[C@H]2CCCNC2)c1O [danirixin]
- inhibition of SARS-CoV-2 cytopathic effect (1 nM): -0.94%
- inhibition of SARS-CoV-2 cytopathic effect (8.33 nM): -0.94%
- inhibition of SARS-CoV-2 cytopathic effect (100 nM): -0.32%
- inhibition of SARS-CoV-2 cytopathic effect (833.33 nM): -0.62%
- inhibition of SARS-CoV-2 cytopathic effect (10000 nM): 2.67%

Compound: COc1cc(N)c(Cl)cc1C(=O)N[C@@H]1CCN(CCCOc2ccc(F)cc2)C[C@@H]1OC (racemic) [cisapride]
- inhibition of SARS-CoV-2 cytopathic effect (1 nM): -0.68%
- inhibition of SARS-CoV-2 cytopathic effect (8.33 nM): -0.92%
- inhibition of SARS-CoV-2 cytopathic effect (100 nM): 1.02%
- inhibition of SARS-CoV-2 cytopathic effect (833.33 nM): 2.56%
- inhibition of SARS-CoV-2 cytopathic effect (10000 nM): -4.6%

Compound: O=c1ncccn1[C@@H]1O[C@H](CO)[C@@H](O)[C@H]1O [zebularine]
- inhibition of SARS-CoV-2 cytopathic effect (1 nM): -2.02%
- inhibition of SARS-CoV-2 cytopathic effect (8.33 nM): -1.31%
- inhibition of SARS-CoV-2 cytopathic effect (100 nM): 1.93%
- inhibition of SARS-CoV-2 cytopathic effect (833.33 nM): 1.42%
- inhibition of SARS-CoV-2 cytopathic effect (10000 nM): -1.45%

Compound: N=C(N)NCCCC[C@@H]1NC(=O)CCSSC[C@@H](C(N)=O)NC(=O)[C@@H]2CCCN2C(=O)[C@H](Cc2c[nH]c3ccccc23)NC(=O)[C@H](CC(=O)O)NC(=O)CNC1=O [eptifibatide]
- inhibition of SARS-CoV-2 cytopathic effect (1 nM): -0.98%
- inhibition of SARS-CoV-2 cytopathic effect (8.33 nM): 8.08%
- inhibition of SARS-CoV-2 cytopathic effect (100 nM): 3.25%
- inhibition of SARS-CoV-2 cytopathic effect (833.33 nM): 2.75%
- inhibition of SARS-CoV-2 cytopathic effect (10000 nM): -2.38%

Compound: CC(C)NC(=N)NC(=N)Nc1ccc(Cl)cc1 [proguanil]
- inhibition of SARS-CoV-2 cytopathic effect (1 nM): -0.7%
- inhibition of SARS-CoV-2 cytopathic effect (8.33 nM): 0.28%
- inhibition of SARS-CoV-2 cytopathic effect (100 nM): -0.95%
- inhibition of SARS-CoV-2 cytopathic effect (833.33 nM): -1.01%
- inhibition of SARS-CoV-2 cytopathic effect (10000 nM): -5.67%

Compound: Cc1ccc(C(=O)c2cc(O)c(O)c([N+](=O)[O-])c2)cc1 [tolcapone]
- inhibition of SARS-CoV-2 cytopathic effect (1 nM): -5.06%
- inhibition of SARS-CoV-2 cytopathic effect (8.33 nM): -3.82%
- inhibition of SARS-CoV-2 cytopathic effect (100 nM): -4.1%
- inhibition of SARS-CoV-2 cytopathic effect (833.33 nM): 0.66%
- inhibition of SARS-CoV-2 cytopathic effect (10000 nM): 1.15%

Compound: CCCc1c(OCC(O)COc2ccc3c(=O)cc(C(=O)O)oc3c2CCC)ccc(C(C)=O)c1O (stereo not given)
- inhibition of SARS-CoV-2 cytopathic effect (1 nM): 3.39%
- inhibition of SARS-CoV-2 cytopathic effect (8.33 nM): -0.15%
- inhibition of SARS-CoV-2 cytopathic effect (100 nM): 3.25%
- inhibition of SARS-CoV-2 cytopathic effect (833.33 nM): 6.19%
- inhibition of SARS-CoV-2 cytopathic effect (10000 nM): 3.02%

Compound: CC1CCN(CC[C@H]2CCCN2S(=O)(=O)c2cccc(O)c2)CC1
- inhibition of SARS-CoV-2 cytopathic effect (1 nM): 1.41%
- inhibition of SARS-CoV-2 cytopathic effect (8.33 nM): 2.24%
- inhibition of SARS-CoV-2 cytopathic effect (100 nM): 2.25%
- inhibition of SARS-CoV-2 cytopathic effect (833.33 nM): 2.79%
- inhibition of SARS-CoV-2 cytopathic effect (10000 nM): 0.64%

Compound: CCN(CC)CC1CCN(c2ncc3ncnc(Nc4ccc(F)c(Cl)c4)c3n2)CC1
- inhibition of SARS-CoV-2 cytopathic effect (1 nM): 1.37%
- inhibition of SARS-CoV-2 cytopathic effect (8.33 nM): 1.44%
- inhibition of SARS-CoV-2 cytopathic effect (100 nM): -3%
- inhibition of SARS-CoV-2 cytopathic effect (833.33 nM): -7.12%
- inhibition of SARS-CoV-2 cytopathic effect (10000 nM): 21.6% (active)

Compound: O=C(Nc1ccc(S(=O)(=O)Nc2ccccc2Cl)c(Cl)c1)c1ccccn1
- inhibition of SARS-CoV-2 cytopathic effect (1 nM): 0.59%
- inhibition of SARS-CoV-2 cytopathic effect (8.33 nM): 0.83%
- inhibition of SARS-CoV-2 cytopathic effect (100 nM): -1.92%
- inhibition of SARS-CoV-2 cytopathic effect (833.33 nM): 2.48%
- inhibition of SARS-CoV-2 cytopathic effect (10000 nM): 0.25%

Compound: CCC(=O)NCC[C@@H]1CCc2ccc3c(c21)CCO3 [ramelteon]
- inhibition of SARS-CoV-2 cytopathic effect (1 nM): 0.77%
- inhibition of SARS-CoV-2 cytopathic effect (8.33 nM): -0.74%
- inhibition of SARS-CoV-2 cytopathic effect (100 nM): -1.05%
- inhibition of SARS-CoV-2 cytopathic effect (833.33 nM): 0.28%
- inhibition of SARS-CoV-2 cytopathic effect (10000 nM): -10.8%

Compound: COc1ccc2c(c1)c(CC(=O)O)c(C)n2C(=O)c1ccc(Cl)cc1 [indomethacin]
- inhibition of SARS-CoV-2 cytopathic effect (1 nM): -1.21%
- inhibition of SARS-CoV-2 cytopathic effect (8.33 nM): 0.75%
- inhibition of SARS-CoV-2 cytopathic effect (100 nM): -0.25%
- inhibition of SARS-CoV-2 cytopathic effect (833.33 nM): 0.83%
- inhibition of SARS-CoV-2 cytopathic effect (10000 nM): 0.17%
